Results as given in PubChem BioAssay AID1159580 (chemical genetic matrix, 2015).
About 2,000 (36%) of roughly 5,500 compounds were called active. Roughly 18% stayed inconclusive and do not appear here. Rule as the data show it: active = normalized growth mostly below about 0.91 (no sharp cut-off); inconclusive = no clear call, values can overlap the other calls; inactive = mostly above about 0.92. The list shows a part of the results.

Assay: chemical genetic growth profiling, strain panel (AID 1159580);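 also: tested at 20 µM; growth read once vehicle control cultures reached saturation at 30 °C; 1 = growth at the plate median or of vehicle wells; lower values mean less growth of the strain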
Conditions: growth OD

Measured: normalized growth

CC(=O)N[C@@H](CC(C)C)C(=O)O
inactive: S. cerevisiae deletion strains, locus YJR066W, strain TOR1, hits give low values 1.02 | S. cerevisiae deletion strains, locus YJR075W, strain HOC1, hits give low values 0.992 | S. cerevisiae deletion strains, locus YKL009W, strain mrt4, hits give low values 0.962 | S. cerevisiae deletion strains, locus YKL068W, hits give low values 0.977 | S. cerevisiae deletion strains, locus YKL085W, strain MDH1 (second series), hits give low values 0.972 | S. cerevisiae deletion strains, locus YKL085W, strain MDH1, hits give low values 0.972 | S. cerevisiae deletion strains, locus YKL160W, strain elf1, hits give low values 0.977 | S. cerevisiae deletion strains, locus YKL190W, strain CNB1, hits give low values 0.987 | S. cerevisiae deletion strains, locus YKR001C, strain vps1, hits give low values 1 | S. cerevisiae deletion strains, locus YKR026C, strain gcn3, hits give low values 0.979 | S. cerevisiae deletion strains, locus YKR091W, strain srl3, hits give low values 1 | S. cerevisiae deletion strains, locus YLL001W, strain dnm1, hits give low values 0.944 | S. cerevisiae deletion strains, locus YLL026W, hits give low values 0.985 | S. cerevisiae deletion strains, locus YLL041C, strain sdh2, hits give low values 0.995 | S. cerevisiae deletion strains, locus YLR027C, strain aat2, hits give low values 0.992 | S. cerevisiae deletion strains, locus YLR039C, strain RIC1, hits give low values 0.958 | S. cerevisiae deletion strains, locus YLR058C, strain SHM2, hits give low values 0.989 | S. cerevisiae deletion strains, locus YLR102C, strain apc9, hits give low values 0.988 | S. cerevisiae deletion strains, locus YLR113W, strain HOG1, hits give low values 1.05 | S. cerevisiae deletion strains, locus YLR221C, strain rsa3, hits give low values 1 | S. cerevisiae deletion strains, locus YLR258W, strain gsy2, hits give low values 0.997 | S. cerevisiae deletion strains, locus YLR262C, strain YPT6 (second series), hits give low values 0.983 | S. cerevisiae deletion strains, locus YLR262C, strain YPT6, hits give low values 0.954 | S. cerevisiae deletion strains, locus YLR268W, strain sec22, hits give low values 0.985 | S. cerevisiae deletion strains, locus YLR320W, strain mms22, hits give low values 1.02 | S. cerevisiae deletion strains, locus YLR330W, strain CHS5, hits give low values 0.972 | S. cerevisiae deletion strains, locus YLR342W, strain FKS1 (second series), hits give low values 0.973 | S. cerevisiae deletion strains, locus YLR342W, strain FKS1, hits give low values 0.984 | S. cerevisiae deletion strains, locus YLR357W, strain rsc2, hits give low values 0.99 | S. cerevisiae deletion strains, locus YLR370C, strain arc18, hits give low values 0.982 | S. cerevisiae deletion strains, locus YLR371W, strain rom2, hits give low values 0.982 | S. cerevisiae deletion strains, locus YLR384C, strain iki3, hits give low values 0.976 | S. cerevisiae deletion strains, locus YLR418C, strain cdc73, hits give low values 0.978 | S. cerevisiae deletion strains, locus YML016C, strain PPZ1, hits give low values 0.992 | S. cerevisiae deletion strains, locus YML032C, strain rad52, hits give low values 1 | S. cerevisiae deletion strains, locus YML120C, strain ndi1, hits give low values 0.976 | S. cerevisiae deletion strains, locus YML124C, strain tub3, hits give low values 0.995 | S. cerevisiae deletion strains, locus YMR058W, strain fet3, hits give low values 0.982 | S. cerevisiae deletion strains, locus YMR078C, strain ctf18, hits give low values 0.984 | S. cerevisiae deletion strains, locus YMR125W, strain sto1, hits give low values 0.994 | S. cerevisiae deletion strains, locus YMR129W, hits give low values 0.998 | S. cerevisiae deletion strains, locus YMR205C, strain PFK2, hits give low values 0.992 | S. cerevisiae deletion strains, locus YMR223W, strain ubp8, hits give low values 0.968 | S. cerevisiae deletion strains, locus YMR231W, strain pep5, hits give low values 0.991 | S. cerevisiae deletion strains, locus YMR263W, strain SAP30, hits give low values 0.998 | S. cerevisiae deletion strains, locus YMR307W, strain GAS1, hits give low values 0.982 | S. cerevisiae deletion strains, locus YNL067W, strain RPL9B, hits give low values 1.03 | S. cerevisiae deletion strains, locus YNL071W, strain lat1, hits give low values 1.01 | S. cerevisiae deletion strains, locus YNL183C, strain NPR1, hits give low values 0.958 | S. cerevisiae deletion strains, locus YNL209W, strain ssb2, hits give low values 0.99 | S. cerevisiae deletion strains, locus YNL233W, strain BNI4, hits give low values 1.04 | S. cerevisiae deletion strains, locus YNL248C, strain rpa49, hits give low values 0.989 | S. cerevisiae deletion strains, locus YNL250W, strain rad50, hits give low values 0.96 | S. cerevisiae deletion strains, locus YNL271C, strain bni1, hits give low values 0.979 | S. cerevisiae deletion strains, locus YNL298W, strain CLA4, hits give low values 0.976 | S. cerevisiae deletion strains, locus YNL307C, strain MCK1, hits give low values 0.991 | S. cerevisiae deletion strains, locus YNL322C, strain KRE1 (second series), hits give low values 0.991 | S. cerevisiae deletion strains, locus YNR049C, strain mso1, hits give low values 0.988 | S. cerevisiae deletion strains, locus YNR052C, strain pop2, hits give low values 0.986 | S. cerevisiae deletion strains, locus YOL006C, strain TOP1, hits give low values 1.1 | S. cerevisiae deletion strains, locus YOL012C, strain htz1 1.43 | S. cerevisiae deletion strains, locus YOL147C, strain pex11, hits give low values 0.98 | S. cerevisiae deletion strains, locus YOR001W, strain rrp6, hits give low values 0.971 | S. cerevisiae deletion strains, locus YOR061W, strain CKA2, hits give low values 0.986 | S. cerevisiae deletion strains, locus YOR069W, strain VPS5, hits give low values 0.982 | S. cerevisiae deletion strains, locus YOR070C, strain gyp1, hits give low values 1 | S. cerevisiae deletion strains, locus YOR080W, strain dia2, hits give low values 0.982 | S. cerevisiae deletion strains, locus YOR083W, strain WHI5, hits give low values 0.976 | S. cerevisiae deletion strains, locus YOR106W, strain vam3, hits give low values 0.974 | S. cerevisiae deletion strains, locus YOR136W, strain idh2, hits give low values 0.992 | S. cerevisiae deletion strains, locus YOR144C, strain elg1, hits give low values 0.996 | S. cerevisiae deletion strains, locus YOR184W, strain ser1, hits give low values 0.983 | S. cerevisiae deletion strains, locus YOR231W, strain MKK1, hits give low values 1.02 | S. cerevisiae deletion strains, locus YOR265W, strain rbl2, hits give low values 0.998 | S. cerevisiae deletion strains, locus YOR270C, strain vph1, hits give low values 0.996 | S. cerevisiae deletion strains, locus YOR290C, strain snf2, hits give low values 1.01 | S. cerevisiae deletion strains, locus YOR316C, strain cot1, hits give low values 1 | S. cerevisiae deletion strains, locus YPL051W, strain arl3, hits give low values 0.992 | S. cerevisiae deletion strains, locus YPL078C, strain atp4, hits give low values 0.955 | S. cerevisiae deletion strains, locus YPL106C, strain sse1, hits give low values 0.994 | S. cerevisiae deletion strains, locus YPL240C, strain hsp82, hits give low values 0.979 | S. cerevisiae deletion strains, locus YPL256C, strain CLN2, hits give low values 1.04 | S. cerevisiae deletion strains, locus YPR119W, strain clb2, hits give low values 0.99 | S. cerevisiae deletion strains, locus YPR141C, strain kar3, hits give low values 0.974 | S. cerevisiae deletion strains, locus YPR163C, strain tif3, hits give low values 0.977 | S. cerevisiae deletion strains, locus YPR167C, strain met16, hits give low values 0.985 | S. cerevisiae deletion strains, strain wtn01, hits give low values 0.991 | S. cerevisiae strains, strain wild type, hits give low values 0.999
